Measurements reported in PubChem BioAssay (NCATS).
Records with an inconclusive call do not appear. Unmarked numbers belong to inactive results. Calls of active or inactive are those of the source. The call rests on the fitted dose curve; in most records, active means well fitted activation curve with a large enough effect; inconclusive means small, poorly fitted or top-dose-only effect; inactive means flat fitted curve, though single readings scatter.

assay: Cellular Toxicity (caspase-3) H-4-II-E (AID 663); conditions: H-4-II-E rat hepatoma; Potency: caspase-3 activation; series mostly up to 92.2 µM; caspase-3 activation: at the top concentration;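 on caspase-3 activation: cells exposed to compound for 16 hr before readout; 0% = DMSO basal and 100% = 100 µM tamoxifen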
Source text: NIH Chemical Genomics Center [NCGC]
NIH Molecular Libraries Screening Centers Network [MLSCN]
National Institutes of Environmental Health Sciences [NIEHS]
National Toxicology Program [NTP]
We have developed a 1536-well cell-based assay for quantitative high throughput screening (qHTS) against a number of cell lines to determine in vitro caspase 3/7 of small molecules. This particular assay uses the H-4-II-E cell line which is derived from rat hepatoma.
NCGC Assay Protocol Summary:
The Caspase-Glo 3/7 assay (Promega) is a homogeneous method to measure caspase-3 and caspase-7 activities in cultured cells. The quantitation of caspase 3/7 activity is based on the cleavage of a peptide-aminoluciferin substrate. After caspase cleaves the substrate the free aminoluciferin is liberated and serves as the substrate of luciferase, which generates the light. The luminescent signal is proportional to amount of caspase 3/7 activity present.
Using the Caspase-Glo 3/7 assay, the amount of caspase 3/7 activity was measured in the H-4-II-E cell line with complete culture medium following compound treatment for 16 hours. The assay was performed in opaque white 1536-well plates. In the screen, tamoxifen and doxorubicin were used as positive controls. Library compounds were measured for their ability to cause the activation of caspase 3/7 in the cell line, as reflected by an increase in luminescence signal, in a concentration-dependent manner. Data were normalized to the controls for basal activity (DMSO only) and 100% stimulation (100 uM tamoxifen). AC50 values were determined from concentration-response data modeled with the standard Hill equation.
qHTS protocol for caspase 3/7 assay in H-4-II-E cells
[Step] [Parameter] [Value] [Description]
1. Reagent; 5 uL; 1500 H-4-II-E cells/well
2. Time; 5 hr; 37 °C incubation
4. Controls; 23 nL; Tamoxifen 0.23 uM to 100 uM & Doxorubicin 7.0 pM to 100 uM
5. Time; 16 hr; 37 °C incubation
6. Reagent; 5 uL; Caspase-Glo 3/7 reagent
7. Time; 20 min; Room Temperature
8. Detection; Luminescence; Viewlux plate reader
Keywords: caspase 3/7, apoptosis, H-4-II-E cell line, luminescence, NTPHTS, NTPHTS_NCGC, NIEHS, EPA, DSSTox, MLSMR, MLSCN, NIH Roadmap, qHTS, NCGC
Potency means the concentration at half of the fitted maximal effect.

Structure (SMILES)	caspase-3 activation [%]	Potency
Nc1ccc(-c2ccc(N)c(O)c2)cc1O	1.43	–
COc1ccc(C(=O)Nc2ccccc2)cc1[N+](=O)[O-]	0.464	–
CCc1ccc(C(c2ccc(CC)cc2)C(Cl)Cl)cc1	0.365	–
COc1ccc([N+](=O)[O-])cc1N	0.755	–
CC(=O)OCc1ccc2c(c1)OCO2	1.97	–
O=C=Nc1ccc(Cl)c(Cl)c1	6.16	–
Cc1cc(=O)oc2cc(O)cc(O)c12	0.542	–
Cc1ccc(N)cc1[N+](=O)[O-]	-0.366	–
c1ccc(COCc2ccccc2)cc1	0.705	–
CCCCCCCCOc1ccc(C(=O)O)cc1	1.22	–
C1CCCNCC1	-0.33	–
C=CC(=O)CC	1.37	–
Brc1ccc(-c2ccccc2)cc1	0.376	–
C=CC1CO1 (stereo not given)	0.219	–
Cc1c(N)cccc1Cl	1.02	–
Cc1c(C(=O)O)c(O)cc2c1C(=O)c1c(O)c([C@H]3O[C@H](CO)[C@@H](O)[C@H](O)[C@H]3O)c(O)c(O)c1C2=O	-1.38	–
O=[N+]([O-])c1ccccc1Nc1ccccc1	-0.121	–
CCNC(=S)NCC	2.47	–
Cc1ccc(S(N)(=O)=O)cc1	-0.986	–
Cc1cc(-c2ccc(N=Nc3cc(S(=O)(=O)O)c4ccccc4c3N)c(C)c2)ccc1N=Nc1cc(S(=O)(=O)O)c2ccccc2c1N	-1.09	–

Structure (SMILES)	caspase-3 activation [%]	Potency
O=[N+]([O-])c1cc(N(CCO)CCO)ccc1NCCO	-0.743	–
CC(C)S	-0.762	–
O=CC(=O)c1ccccc1	3.27	–
OC1CCCCC1	1.78	–
Oc1c(Cl)cc(Cl)c(Cl)c1Cl	-0.889	–
Nc1cc(C(=O)O)c(O)c(S(=O)(=O)O)c1	0.59	–
c1ccncc1	0.265	–
NC(=O)c1ccc([N+](=O)[O-])cc1	0.436	–
CCCCC(CC)COP(=O)(OCC(CC)CCCC)OCC(CC)CCCC (stereo not given)	-0.396	–
Cc1ccc2ccc3cccc4ccc1c2c34	1.8	–
CCOc1ccc2nc(N)sc2c1	0.00101	–
CCCCC(CC)COC(=O)COc1ccc(Cl)cc1Cl (stereo not given)	-0.0586	–
Oc1cc2c(cc1O)[C@H]1c3ccc(O)c(O)c3OC[C@@]1(O)C2	10.2	–
c1ccc(SCCSc2ccccc2)cc1	-0.688	–
CC1=C(/C=C/C(C)=C/C=C/C(C)=C/C=O)C(C)(C)CCC1	–	31.6 µM (active)
OCC(CO)(CBr)CBr	-0.445	–
Nc1ccc(N=Nc2ccccc2)c(N)c1	-4.47	–
c1ccc2ncccc2c1	-0.273	–
CCCCOC(=O)COc1ccc(Cl)cc1Cl	0.418	–
COc1ccc(C)cc1N	0.613	–
